# Assay results taken from PubChem BioAssay (NCATS).
# Where “and” joins values, the source holds several entries; their conditions need not be identical. Equal values may be shown once. Inconclusive results are not listed. A call without a number means that no potency is given here. Values without a mark were called inactive. Calls of active or inactive are those of the source. Calls come from the whole dose curve; as a rule, active = well fitted curve in the direction sought with a large enough effect; inconclusive = small, poorly fitted or top-dose-only effect, or another doubt; inactive = no such curve, though single readings can be large; an effect the other way counts as inactive or inconclusive.
# How the values were obtained:
# [1] = target: Cellular tumor antigen p53 (Homo sapiens) (UniProt P04637); experiment: Primary qHTS for small molecule compounds that upregulate eGFP-tagged delta133p53alpha (in N-terminal) cells. (AID 2060322); details: NCI-H358 eGFP-delta133p53alpha fluorescence, 24 h; activation: hits give high values;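 note: cells pre-induced with doxycycline then dosed without doxycycline; series mostly up to about 56 µM; nearly all actives have a fitted effect of over 75% in size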
# Cellular tumor antigen p53 (Homo sapiens), sequence (P04637 whole entry, looked up): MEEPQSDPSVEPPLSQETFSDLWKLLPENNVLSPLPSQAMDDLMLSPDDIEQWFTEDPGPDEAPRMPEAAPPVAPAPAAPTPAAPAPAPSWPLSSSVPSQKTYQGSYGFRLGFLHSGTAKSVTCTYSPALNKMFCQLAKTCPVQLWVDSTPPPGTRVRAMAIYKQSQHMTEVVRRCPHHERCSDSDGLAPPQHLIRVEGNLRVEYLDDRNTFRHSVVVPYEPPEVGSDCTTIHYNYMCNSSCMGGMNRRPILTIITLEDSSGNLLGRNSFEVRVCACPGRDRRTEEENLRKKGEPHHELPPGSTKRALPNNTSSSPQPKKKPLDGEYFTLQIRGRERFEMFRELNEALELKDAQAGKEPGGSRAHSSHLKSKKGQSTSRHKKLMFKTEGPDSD
# Summary of the method: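 NCI-H358 cells pre-induced 24 h with 10 ng/ml doxycycline for eGFP-delta133p53alpha, plated dox-free and exposed 24 h at 37C to titrated compounds. Fixed, Hoechst-stained; gated GFP peak intensity by laser scanning cytometry, normalized to DMSO (0%) and 57.5 uM 5-azacytidine (100%).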
# [2] = target: Aldehyde dehydrogenase, mitochondrial (Homo sapiens) (UniProt P05091); experiment: qHTS for Inhibitors of the Aldehyde Dehydrogenase Family (ALDH2) Primary screen (AID 2061308); note: nearly all actives have a fitted effect of over 55% in size
# [3] = target: Retinaldehyde dehydrogenase 3 (Homo sapiens) (UniProt P47895); experiment: qHTS for Inhibitors of the Aldehyde Dehydrogenase Family (ALDH1A3) Validation screen (AID 2061312); note: nearly all actives have a fitted effect of over 45% in size
# [4] = target: Retinaldehyde dehydrogenase 3 (Homo sapiens) (UniProt P47895); experiment: qHTS for Inhibitors of the Aldehyde Dehydrogenase Family (ALDH1A3) Primary screen (AID 2061315)
# [5] = BET inhibitor-based combinations targeting novel dependencies in MECOM-rearranged (r) AML: OCI-AML3 cell line (AID 2202232); details: Potency: OCI-AML3 viability; note: nearly all actives have a fitted effect of over 35% in size; note: potency is the fitted concentration of half-maximal effect
# Summary of the method: (§1)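 Viability of cells (500 per well) is scored by luminescent CellTiter-Glo at 48 hr post-dosing. Eleven-point titrations are normalized to DMSO and empty controls and reduced to AUC values.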
# [6] = BET inhibitor-based combinations targeting novel dependencies in MECOM-rearranged (r) AML: AML-191 cell line (AID 2202236; note: nearly all actives have a fitted effect of over 35% in size; note: potency is the fitted concentration of half-maximal effect)
# Summary of the method: as §1
# [7] = BET inhibitor-based combinations targeting novel dependencies in MECOM-rearranged (r) AML: AML-194 cell line (AID 2202237; note: nearly all actives have a fitted effect of over 40% in size; note: potency is the fitted concentration of half-maximal effect)
# Summary of the method: as §1
# [8] = BET inhibitor-based combinations targeting novel dependencies in MECOM-rearranged (r) AML: UCSD-AML1 cell line (AID 2202235); note: nearly all actives have a fitted effect of over 40% in size; note: potency is the fitted concentration of half-maximal effect
# Summary of the method: (§2)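 Using pin-tool transfer, drugs were added in 11 doses to cells (500/well), incubated 48 hr, and assessed with CellTiter-Glo. Z-AUC is a mean-centring transformation applied separately to each screened line.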
# [9] = BET inhibitor-based combinations targeting novel dependencies in MECOM-rearranged (r) AML: MV-4-11 cell line (AID 2202233); note: potency is the fitted concentration of half-maximal effect; nearly all actives have a fitted effect of over 45% in size
# Summary of the method: as §2
# [10] = BET inhibitor-based combinations targeting novel dependencies in MECOM-rearranged (r) AML: HNT-34 cell line (AID 2202234); note: nearly all actives have a fitted effect of over 35% in size; note: potency is the fitted concentration of half-maximal effect
# Summary of the method: as §2
# [11] = BET inhibitor-based combinations targeting novel dependencies in MECOM-rearranged (r) AML: SET-2 cell line (AID 2202231); details: SET-2 AML cells viability, CellTiter-Glo luminescence, 48 h; viability: hits give low values, concentration not given here; note: nearly all actives have a fitted effect of over 35% in size; note: potency is the fitted concentration of half-maximal effect
# Summary of the method: as §1
compound,measurement,setting,value
CC(C)n1cnc2c(NCCc3ccc(O)cc3)nc(-c3csc4ccccc34)nc21,activation,[1],28% and 17.7%
same,Potency,[2],inactive
same,Potency,[3],inactive
same,Potency,[4],inactive
same,Potency,[5],20.9 µM (active)
same,Potency,[6],20.9 µM (active)
same,Potency,[7],20.9 µM (active)
CCNC(=O)c1noc(-c2cc(C(C)C)c(O)cc2O)c1-c1ccc(CN2CCOCC2)cc1,activation,[1],-2.59% and -6.68%
same,Potency,[2],inactive
same,Potency,[3],inactive
same,Potency,[4],inactive
same,Potency,[8],16.6 nM (active)
CC(C)c1cc(-c2n[nH]c(=O)n2-c2ccc3c(ccn3C)c2)c(O)cc1O,activation,[1],-0.957% and -3.82%
same,Potency,[2],inactive
same,Potency,[3],inactive
same,Potency,[4],inactive
same,Potency,[9],0.0235 µM (active)
COCCCOc1ccnc(CS(=O)c2nc3ccccc3[nH]2)c1C (centres undefined),activation,[1],-8.47% and 40% and -11.5%
same,Potency,[2],inactive
same,Potency,[3],inactive
same,Potency,[4],inactive
same,Potency,[5],inactive
same,Potency,[10],inactive
same,Potency,[8],inactive
same,Potency,[6],inactive
same,Potency,[7],inactive
CCC[C@H](N[C@H]1CCc2cc(F)cc(F)c2C1)C(=O)Nc1cn(C(C)(C)CNCC(C)(C)C)cn1,activation,[1],-12.9%
same,Potency,[2],inactive
same,Potency,[3],inactive
same,Potency,[4],inactive
same,Potency,[8],inactive
CN(C(=O)c1ccc(F)cc1C(F)(F)F)C1CCN(c2nnc(-c3ccnn3C)c3ccccc23)CC1,activation,[1],36.5% and 1.43%
same,Potency,[2],inactive
same,Potency,[3],inactive
same,Potency,[4],inactive
same,Potency,[9],16.6 µM (active)
same,Potency,[7],inactive
COC1CCN(C(=O)c2cc(Cc3n[nH]c(=O)c4ccccc34)ccc2F)CC1,activation,[1],4.47%
same,Potency,[2],inactive
same,Potency,[3],inactive
same,Potency,[4],inactive
same,Potency,[9],16.6 µM (active)
same,Potency,[6],18.6 µM (active)
COc1cc(OC)c2c(=O)[nH]c(-c3cc(C)c(OCCO)c(C)c3)nc2c1,activation,[1],-0.477%
same,Potency,[2],inactive
same,Potency,[3],inactive
same,Potency,[4],inactive
same,Potency,[5],14.8 µM (active)
same,Potency,[9],16.6 µM (active)
same,Potency,[7],20.9 µM (active)
COc1ccc2c(Oc3ccc(NC(=O)c4c(C)n(CC(C)(C)O)n(-c5ccccc5)c4=O)nc3)ccnc2c1,activation,[1],16.6% and 11.9%
same,Potency,[2],inactive
same,Potency,[3],inactive
same,Potency,[4],inactive
same,Potency,[9],0.372 µM (active)
COc1cc(-c2nn(C3CCC(N4CCN(C(C)=O)CC4)CC3)c3ncnc(N)c23)ccc1NC(=O)c1cc2ccccc2n1C (centres undefined),activation,[1],17.1%
same,Potency,[2],inactive
same,Potency,[3],inactive
same,Potency,[4],inactive
same,Potency,[5],7.42 µM (active)
same,Potency,[9],9.34 µM (active)
same,Potency,[10],2.09 µM (active)
same,Potency,[7],4.17 µM (active)
CNC(=O)c1ccc2c(C(=Nc3cccc(CN(C)C)c3)c3ccccc3)c(O)[nH]c2c1,Potency,[3],inactive
O=C1NC(=O)C(c2cnc3ccccn23)=C1c1cn2c3c(cccc13)CN(C(=O)N1CCOCC1)CC2,Potency,[11],118 nM (active)
same,Potency,[5],3.32 µM (active)
same,Potency,[7],2.35 µM (active)
N#Cc1c(O)c2c(-c3ccc(-c4ccccc4O)cc3)csc2[nH]c1=O,viability,[11],120%
same,Potency,[8],inactive
same,Potency,[6],inactive
same,Potency,[7],inactive
COC(=O)c1ccc(N2CCN(C)CC2)c(NC(=O)c2cccc(OC)c2)c1,activation,[1],9%
same,Potency,[2],inactive
same,Potency,[4],inactive
